TbPYK inhibitor: T. brucei pyruvate kinase inhibition; Q57TT1; TbPYK enzyme, Kinase-Glo Plus ATP luminescence, 45 min; Potency, µM (doses to about 76.8 µM), inactives show top-dose activity, negative = inhibition, most hits filed as inhibitors; 410,000 compounds, 0.12% hits; further: potency means the concentration at half of the fitted maximal effect; on the % scale 0 is the no-effect control and ±100 the full control effect; nearly all actives have a fitted effect of over 50% in size
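Activity of T. brucei pyruvate kinase was followed by Kinase-Glo Plus luminescence after the enzyme reacted 45 min at room temperature with 130 uM ADP (final) and substrate. Test compounds were added before ADP at multiple concentrations.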
RE007 growth inh: less growth of the S. pombe RE007 Vpr strain; S. pombe RE007 Vpr strain, BacTiter-Glo ATP luminescence, 24 h; Potency, µM (titrated, usually from 92.2 µM), for inactives: top-dose activity change, negative = less growth, hits mostly inhibitors; 360,000 compounds, 0.21% hits; active means well fitted falling curve with a large enough effect; further: potency means the concentration at half of the fitted maximal effect; on the % scale 0 is the no-effect control and ±100 the full control effect; nearly all actives have a fitted effect of over 50% in size
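Fission yeast RE007 carrying one integrated HIV-1 vpr copy, seeded at OD 0.01 in PMG+AL medium with 23 nL pinned compound. Grown 24 h at 30 degrees; viability read by BacTiter-Glo luminescence after 5 min.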
FBPA Giardia inh: Giardia lamblia aldolase inhibition; 290,000 compounds, 0.71% hits; purified Giardia FBPA; Potency, µM (titrated, usually from 59.6 µM), for inactives: top-dose activity, negative = inhibition, hits mostly inhibitors; A8B2U2; further: potency means the concentration at half of the fitted maximal effect; on the % scale 0 is the no-effect control and ±100 the full control effect; nearly all actives have a fitted effect of over 55% in size
Target sequence (A8B2U2 whole entry, looked up): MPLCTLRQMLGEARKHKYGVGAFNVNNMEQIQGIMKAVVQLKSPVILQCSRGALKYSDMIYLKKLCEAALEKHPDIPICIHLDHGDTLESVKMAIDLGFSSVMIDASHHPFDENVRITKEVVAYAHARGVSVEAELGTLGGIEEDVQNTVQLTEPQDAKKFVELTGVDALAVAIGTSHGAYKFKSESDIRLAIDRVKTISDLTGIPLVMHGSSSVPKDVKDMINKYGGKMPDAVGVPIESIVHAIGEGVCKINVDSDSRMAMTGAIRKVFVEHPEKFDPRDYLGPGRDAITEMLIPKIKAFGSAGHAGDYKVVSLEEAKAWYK
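Giardia FBPA (40 nM reagent) was preincubated 10 min at RT with compound (up to 57.5 uM final), then substrate plus GAPDH/TPI/NAD/arsenate coupling system with diaphorase/resazurin was added; resorufin fluorescence (525/598 nm) was read after 20 min.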
Shiga inhibitor: Shiga toxin inhibition. Vero cells, Shiga toxin protein synthesis inhibition reporter. inhibition, % at 38.7 µM. 290,000 compounds, 9.2% hits; in the data active means inhibition mostly above about 28%, no sharp cut-off; inactive means mostly below about 43%; further: 0% is about no effect
CHX counter: affects cycloheximide protein synthesis inhibition readout, counter-screen | max response, % | cell reporter, cycloheximide protein synthesis inhibition counterscreen | 300,000 compounds, 12% hits; in the data active means max response mostly above about 13%, no sharp cut-off; inactive means mostly below about 14%; further: read at 38.3 µM for the half of the compounds with a filed dose; 0% is about no effect
LmPK inh: blocks Leishmania mexicana pyruvate kinase activity | Potency, µM (highest dose often 57.5 µM), inactives show at the highest dose activity change, negative = inhibition, actives largely listed as inhibitors | purified LmPK, Kinase-Glo ATP luminescence, 1 h | AID 1721 | 290,000 compounds, 0.37% hits | Q27686; further: potency means the concentration at half of the fitted maximal effect; on the % scale 0 is the no-effect control and ±100 the full control effect
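In 50 mM imidazole pH 7.2 with 7 mM MgCl2, LmPK (0.1 nM) turned over PEP (0.5 mM) and ADP (0.1 mM) for 1 h at room temperature. Luciferase read-out of ATP.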
* hit, by the source's call; ? = inconclusive; / = no result given; [ ] = dose if it differs, or a comment. This is one part of a sample in which hits are shown more often than they occur. Unless noted, the call rests on the fitted dose curve; in most records, active means well fitted curve in the direction sought with a large enough effect; inconclusive means small, poorly fitted or top-dose-only effect, or another doubt; inactive means no such curve, though single readings can be large; an effect the other way counts as inactive or inconclusive.

SMILES	TbPYK inhibitor	RE007 growth inh	FBPA Giardia inh	Shiga inhibitor	CHX counter	LmPK inh
COC(=O)NC(CC(C)=O)c1ccc2c(c1)OCO2 (configuration not stated)	/	/	-1%[12.9 µM]	/	/	/
CCCCCOc1ccccc1CN1C(=O)C(=O)c2cc(C)ccc21	0%	/	/	/	/	/
CCOc1ccc2oc(C(=O)Nc3ccc4c(c3)OCO4)c(C)c2c1	-1%	-23%	-19%	106*	25*	-2%
O=C(/C=C/c1ccc(N2CCCCC2)c([N+](=O)[O-])c1)c1ccc(S(=O)(=O)N2CCCC2)cc1	-5%	-17%	2%	-5	-2	1%
Cc1ccc(NC(=O)CCCn2c(=O)c3cccn3c3cccnc32)c(C)c1	-2%	/	/	/	/	/
O=C(Nc1ccccc1C(=O)O)c1ccc2ccccc2n1	7%	-1%	?	124*	30*	-21%
CCn1c(SCC(=O)N/N=C/c2ccc(OC)c(OC)c2)nc2ccccc21	-7%	-3%	-4%	-4	2	3%
Cc1ccc(N(CN2CCCC2=O)C(=O)c2ccc(C)c(C)c2)cc1	7%	3%	0%	23	17*	3%
Cc1ccc(OCCCn2c(CO)nc3ccccc32)cc1	-6%	4%	0%	67*	18*	-1%
O=S(=O)(Nc1ccc(N2CCOCC2)cc1)c1ccccc1	1%	-1%	3%	-12	-2	5%
O=C(NCCc1ccc(Cl)cc1)C12CC3CC(CC(O)(C3)C1)C2	-10%	6%	/	17	19*	1%
COn1c(-c2ccc(Cl)cc2)nc2ccc(Cl)cc21	4%	-29%	-18%	69*	27*	0%
Cn1c(O)c(C=NCc2ccco2)c(=O)n(C)c1=O	2%	5%	-2%	-12	-2	7%
COc1ccc2c(c1)C(=O)[C@@H](OC(=O)NS(=O)(=O)c1ccc(C)cc1)[C@H](c1ccc(OC)c(Br)c1)O2	/	/	6%	/	/	/
Cc1nc(N)sc1C(=O)N/N=C/c1ccc([N+](=O)[O-])cc1	1%	6%	1%	0	-2	-1%
CCCOc1cccc(C2c3c(oc4cc(C)c(C)cc4c3=O)C(=O)N2CCCN2CCOCC2)c1 (configuration not stated)	-5%	/	/	/	/	/
O=C(Nc1ccc(N2CCOCC2)cc1)c1ccc([N+](=O)[O-])o1	-13%	?	3%	59*	37*	?

Screens as filed in PubChem.
